This is a sample that favours compounds with a hit; in the whole collection about 19% have one here.
HT1080 IDH1KD tx: qHTS for induction of synthetic lethality in tumor cells producing 2HG: qHTS for the HT-1080-IDH1KD cell line; 360,000 tested, 2% active; AID 686971, 2013; Potency, µM (top dose mostly 46.1 µM), actives largely listed as cytotoxic; HT-1080 IDH1 knockdown viability, ATP luminescence, 48 h
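After a 2 h attachment period, IDH1KD HT-1080 cells took pin-transferred compound for 48 h at 37 °C; ATP-based luminescence after 10 min room-temperature reagent incubation reported viability.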
TDP1 cell CPT: qHTS for Inhibitors of human tyrosyl-DNA phosphodiesterase 1 (TDP1): qHTS in cells in presence of CPT | chicken DT40 Tdp1-/-;hTDP1 cells + 20 nM CPT, ATP luminescence, 48 h | Potency, µM (top dose mostly 46.2 µM), hits mostly inhibitors | 420,000 tested, 12% active; note: nearly all actives have a fitted effect of over 55% in size
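Chicken DT40 Tdp1-/- cells complemented with human TDP1, 400 cells/well, exposed to compounds plus 20 nM camptothecin for at least 48 h at 37 C; viability read as ATP content by CellTiter-Glo luminescence.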
TDP1 cell noCPT: qHTS for Inhibitors of human tyrosyl-DNA phosphodiesterase 1 (TDP1): qHTS in cells in absence of CPT | DT40 Tdp1-/- hTDP1 cells, no CPT, ATP luminescence, 48 h | Potency, µM (top dose mostly 46.2 µM), hits mostly inhibitors | 420,000 tested, 15% active | AID 686978, 2013; note: nearly all actives have a fitted effect of over 55% in size
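DT40 Tdp1-/-;hTDP1 cells, no CPT (DMSO vehicle only), 400 cells/well; compounds pin-transferred; ≥48 hr, 37 °C; CellTiter-Glo 30 min RT dark, luminescence read.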
HT1080NT lethal: qHTS for induction of synthetic lethality in tumor cells producing 2HG: qHTS for the HT-1080-NT fibrosarcoma cell line; HT-1080-NT fibrosarcoma viability, CellTiter-Glo ATP luminescence, 48 h; Potency, µM (top dose mostly 46.1 µM), actives largely listed as cytotoxic; 360,000 tested, 1.6% active; AID 686970, 2013;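 note: NT is the 2HG producing partner of a matched IDH1 knockdown line; nearly all actives have a fitted effect of over 55% in size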
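Viability by CellTiter-Glo luminescence after 48 h compound exposure at 37C of HT-1080-NT cells (750/well, RPMI, 5% FBS). % activity scaled between DMSO wells and medium-only wells, then curve-fitted and categorized by curve class.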
IL1B secr inh: qHTS for Inhibitors of Inflammasome Signaling: IL-1-beta AlphaLISA Primary Screen. THP-1 LPS/ATP IL-1B secretion, AlphaLISA, 16 h; hits give low values. activity change, % at 57.5 µM. 360,000 tested, 4.7% active. AID 743279, 2014; in the data active = activity change below about -50%; inconclusive = mostly about -30% to -49%
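Secreted IL-1B measured by AlphaLISA bead assay after 16 h compound exposure of THP-1 cells; compounds (final up to 57.5 uM) added 1 h before LPS (250 ng/mL) and ATP (1.25 mM) stimulation; lower signal means less secretion.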
Hits are given with their value; [ ] = remark or other dose. Unless noted, calls come from the whole dose curve; as a rule, active = well fitted curve in the direction sought with a large enough effect; inconclusive = small, poorly fitted or top-dose-only effect, or another doubt; inactive = no such curve, though single readings can be large; an effect the other way counts as inactive or inconclusive.

`Cc1ccc(NC(=O)C2CCN(C(=O)c3cccs3)CC2)cc1` gave HT1080 IDH1KD tx inactive, TDP1 cell CPT inactive, TDP1 cell noCPT inactive, HT1080NT lethal inactive and IL1B secr inh inactive.
`COc1ccccc1OCc1ccc(C(=O)NCC2CCCO2)o1` (configuration not stated) gave HT1080 IDH1KD tx inactive, TDP1 cell CPT inactive, TDP1 cell noCPT inactive, HT1080NT lethal inactive and IL1B secr inh inactive.
For CCCc1cc(=O)[nH]c(SCC(=O)c2cc(C)n(C(C)COC)c2C)n1 (configuration not stated) the results were HT1080 IDH1KD tx inactive, TDP1 cell CPT inactive, TDP1 cell noCPT inactive, HT1080NT lethal inactive and IL1B secr inh inactive.
`CCN(CC)CCCn1c2c(c(SCC(=O)Nc3cc(C)cc(C)c3)nc1=O)CCC2` gave HT1080 IDH1KD tx inactive, TDP1 cell CPT inactive, TDP1 cell noCPT inconclusive, HT1080NT lethal inactive and IL1B secr inh -57.4.
Cc1ccc(/C=C/c2nc3ccccc3n2S(=O)(=O)c2cccc(Cl)c2)cc1 was read as TDP1 cell CPT 13µM and TDP1 cell noCPT 10.3µM.
`Cc1[nH]c2ccccc2c1C=NNC(=O)c1cc(-c2cccnc2)nc2ccccc12` gave HT1080 IDH1KD tx inactive, TDP1 cell CPT 13µM, TDP1 cell noCPT 7.3µM, HT1080NT lethal inactive and IL1B secr inh inactive.
For O=C(NCCc1ccccc1)C1Cc2c(-c3ccccc3)ccnc2O1 (configuration not stated) the results were HT1080 IDH1KD tx inconclusive, TDP1 cell CPT inconclusive, TDP1 cell noCPT inconclusive, HT1080NT lethal inactive and IL1B secr inh inactive.
CC(C)Oc1ccc(/C=N/NC(=O)C2CCCN2S(=O)(=O)c2ccc(Cl)cc2)cc1 (configuration not stated) was read as HT1080 IDH1KD tx inactive[9.24 µM], TDP1 cell CPT inconclusive, TDP1 cell noCPT 21µM, HT1080NT lethal inactive and IL1B secr inh inactive.
For COc1ccccc1CCNC(=O)C1CCN(c2nnc(-n3cccc3CNc3ccc(C)cc3)s2)CC1 the results were TDP1 cell CPT 18µM and TDP1 cell noCPT 23µM.
CC(=O)N1CC=C2C(C#N)=C(N)C(C#N)(C#N)[C@H](c3ccoc3)[C@H]2C1 was read as HT1080 IDH1KD tx inactive, TDP1 cell CPT inactive, TDP1 cell noCPT inactive, HT1080NT lethal inactive and IL1B secr inh inactive.
For CCCCN(CC)Cc1ccc(CNC(=S)Nc2cccc(F)c2)o1 the results were HT1080 IDH1KD tx inactive, TDP1 cell CPT inconclusive, TDP1 cell noCPT 23µM, HT1080NT lethal inactive and IL1B secr inh inactive.
Screening CCN(CC)CCCNc1ccc2ncn3c4ccc(O)cc4c(=O)c1c23 returned HT1080 IDH1KD tx inconclusive, TDP1 cell CPT 0.15µM, TDP1 cell noCPT 0.15µM, HT1080NT lethal inactive and IL1B secr inh -93.
CCOC(=O)c1ccc(NC(=O)c2nc(SC(C)C)ncc2Cl)cc1 was read as TDP1 cell CPT 16µM and TDP1 cell noCPT 16µM.
`Cc1ccccc1Oc1nc(-c2ccccn2)nc2ccccc12` gave HT1080 IDH1KD tx inactive, TDP1 cell CPT 4.1µM, TDP1 cell noCPT 5.2µM, HT1080NT lethal inconclusive and IL1B secr inh inconclusive.
`Cc1ccc(-c2nc3ncccn3c2N)cc1` gave HT1080 IDH1KD tx inactive, TDP1 cell CPT inconclusive, TDP1 cell noCPT inactive, HT1080NT lethal inactive and IL1B secr inh inactive.
COc1ccccc1-n1c(=O)c2c3c(sc2n2c(=S)[nH]nc12)CCC3 was read as HT1080 IDH1KD tx inactive, TDP1 cell CPT inactive, TDP1 cell noCPT inactive, HT1080NT lethal inactive and IL1B secr inh inactive.
CCN(C(=O)COC(=O)CCC(=O)c1ccc(C)cc1)c1c(N)n(Cc2ccccc2)c(=O)[nH]c1=O was read as HT1080 IDH1KD tx inactive, TDP1 cell CPT inconclusive, TDP1 cell noCPT inactive, HT1080NT lethal inactive and IL1B secr inh inactive.
`COc1cc2c(cc1OC)C(c1ccccc1)N(C(=O)CCl)CC2` (configuration not stated) gave HT1080 IDH1KD tx inconclusive, TDP1 cell CPT 3.3µM, TDP1 cell noCPT 2.9µM, HT1080NT lethal inconclusive and IL1B secr inh -96.

From PubChem
